# Source: the supplement of paper PMC8728848
# The sample as a whole holds a higher share of the strongest signals than the screen did.
# B1: GS7807E-bfa-538-23-538 (Bacteroides fragilis) (protein)
# chain: TDSFESFNTNEAGFDNDSKKQDFNYYGIPLGIIQQGIYFNYDWGSGKNWPFQTMQNLGADLFSGYVHDFNPFNEGKNNSTYYMMDGWNGSTWDNTYGYIMPEVQKSETINEKDNIGFFGITKILKVELMHRLSDLYGPIVYTQFGSKTGSTPDTQQEAYKAFFNDLDTGIAKIREYQKANPDIESFAKFDILMPQGKRTFSEWIRFANSLRLRLAVRIAMADSKLAVAEAQKALTDEEGLLEGNDEVVAVSTSSGYTNPFGEINKAWGEVFMNANMESLLVGYEDPRMEKYFDKATGSDATSLIDYKGTYKGIRQGTGFSHKNYNGHSKSTITQQTDAVLMTPAEVWFLRAEAALRGWSSESVKDCYEKGVKASFAQWGAAGAEAYLESDRKPSDYVDAFKAANNVKAVNTLTPKWDDAAGNEDKLGRIITQKWLAMFPEGGEAWAEQRRTGYPRLFPVLVNQSEGTVDTNLGPRRLNFFVGIKTTNPEQYTQLVNALGGIDNCGTRLWWDTGRNF
# Columns and labels:
# Test in all cases: glycan array binding signal (z-score within array); higher = stronger binding
# Details in all cases: glycan notation: IUPAC condensed, linker removed
# [1] = target: Glc(a1-4)Glc
# Summary of the method: (§1)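 Arrays were curated from the Consortium for Functional Glycomics database, 3228 in total, and kept only where the protein sequence was available. Binding is expressed as a within-array Z-score. This score was averaged across arrays of the same protein sequence at different concentrations or buffers and across linkers, and negative values can be read as non-binding.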
# [2] = target: GlcA(b1-3)GlcNAc
# Summary of the method: as §1
# [3] = target: GlcNAc(a1-4)Gal(b1-4)GalNAc
# Summary of the method: as §1
# [4] = target: GlcNAc(a1-4)Gal(b1-4)GlcNAc(b1-3)Gal(b1-4)GlcNAc
# Summary of the method: as §1
# [5] = target: GlcNAc(b1-3)Gal(b1-4)GlcNAc(b1-3)Gal(b1-4)GlcNAc(b1-3)Gal(b1-4)GlcNAc(b1-2)Man(a1-3)[GlcNAc(b1-3)Gal(b1-4)GlcNAc(b1-3)Gal(b1-4)GlcNAc(b1-3)Gal(b1-4)GlcNAc(b1-2)Man(a1-6)]Man(b1-4)GlcNAc(b1-4)[Fuc(a1-6)]GlcNAc
# Summary of the method: as §1
# [6] = target: GlcNAc(b1-3)Gal(b1-4)GlcNAc(b1-3)Gal(b1-4)GlcNAc(b1-3)Gal(b1-4)GlcNAc(b1-3)Gal(b1-4)GlcNAc(b1-2)Man(a1-3)[GlcNAc(b1-3)Gal(b1-4)GlcNAc(b1-3)Gal(b1-4)GlcNAc(b1-3)Gal(b1-4)GlcNAc(b1-3)Gal(b1-4)GlcNAc(b1-2)Man(a1-6)]Man(b1-4)GlcNAc(b1-4)[Fuc(a1-6)]GlcNAc
# Summary of the method: as §1
# [7] = target: GlcNAc6S(b1-3)Gal(b1-4)GlcNAc
# Summary of the method: as §1
# [8] = target: Man(a1-3)[Man(a1-6)]Man(a1-6)[Man(a1-3)]Man(b1-4)GlcNAc(b1-4)GlcNAc
# Summary of the method: as §1
# [9] = target: Man(a1-3)[Man(a1-6)]Man(b1-4)GlcNAc(b1-4)GlcNAc
# Summary of the method: as §1
# [10] = target: Neu5Ac(a2-3)Gal(b1-3)GalNAc6S
# Summary of the method: as §1
# [11] = target: Neu5Ac(a2-3)Gal(b1-4)GlcNAc(b1-2)Man
# Summary of the method: as §1
# [12] = target: Neu5Ac(a2-3)Gal(b1-4)GlcNAc(b1-2)[Neu5Ac(a2-3)Gal(b1-4)GlcNAc(b1-4)]Man(a1-3)[GlcNAc(b1-4)][Neu5Ac(a2-3)Gal(b1-4)GlcNAc(b1-2)[Neu5Ac(a2-3)Gal(b1-4)GlcNAc(b1-6)]Man(a1-6)]Man(b1-4)GlcNAc(b1-4)GlcNAc
# Summary of the method: as §1
# [13] = target: Neu5Ac(a2-3)Gal(b1-4)GlcNAc(b1-2)[Neu5Ac(a2-3)Gal(b1-4)GlcNAc(b1-6)]Man(a1-6)[Neu5Ac(a2-3)Gal(b1-4)GlcNAc(b1-2)Man(a1-3)]Man(b1-4)GlcNAc(b1-4)GlcNAc
# Summary of the method: as §1
# [14] = target: Neu5Ac(a2-3)Gal(b1-4)GlcNAc(b1-6)GalNAc
# Summary of the method: as §1
# [15] = target: Neu5Ac(a2-6)Gal(b1-4)GlcNAc
# Summary of the method: as §1
# [16] = target: Neu5Ac(a2-6)Gal(b1-4)GlcNAc(b1-2)Man(a1-3)[Neu5Ac(a2-3)Gal(b1-4)GlcNAc(b1-2)Man(a1-6)]Man(b1-4)GlcNAc(b1-4)GlcNAc
# Summary of the method: as §1
# [17] = target: Neu5Ac(a2-6)Gal(b1-4)GlcNAc(b1-2)Man(a1-6)[Gal(b1-4)GlcNAc(b1-2)Man(a1-3)]Man(b1-4)GlcNAc(b1-4)GlcNAc
# Summary of the method: as §1
# [18] = target: Neu5Ac(a2-6)Gal(b1-4)GlcNAc(b1-3)Gal(b1-3)GlcNAc
# Summary of the method: as §1
# [19] = target: Neu5Ac(a2-6)GlcNAc(b1-4)GlcNAc(b1-4)GlcNAc
# Summary of the method: as §1
# [20] = target: Neu5Ac(a2-8)Neu5Ac(a2-8)Neu5Ac(a2-3)[GalNAc(b1-4)]Gal(b1-4)Glc
# Summary of the method: as §1
binder,measurement,setting,value
B1,glycan array binding signal (z-score),[1],-0.685
same,glycan array binding signal (z-score),[2],-0.585
same,glycan array binding signal (z-score),[3],-0.527
same,glycan array binding signal (z-score),[4],-0.642
same,glycan array binding signal (z-score),[5],-0.408
same,glycan array binding signal (z-score),[6],-0.491
same,glycan array binding signal (z-score),[7],3.84
same,glycan array binding signal (z-score),[8],3.45
same,glycan array binding signal (z-score),[9],-0.656
same,glycan array binding signal (z-score),[10],-0.669
same,glycan array binding signal (z-score),[11],2.92
same,glycan array binding signal (z-score),[12],-0.734
same,glycan array binding signal (z-score),[13],0.242
same,glycan array binding signal (z-score),[14],0.432
same,glycan array binding signal (z-score),[15],-0.395
same,glycan array binding signal (z-score),[16],-0.678
same,glycan array binding signal (z-score),[17],3.21
same,glycan array binding signal (z-score),[18],-0.187
same,glycan array binding signal (z-score),[19],-0.677
same,glycan array binding signal (z-score),[20],2.93
